Experimental data taken from PubChem BioAssay (NCI).
Compounds without any hit were thinned out: in the full panel of roughly 83,000, 20% have a hit.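 For each line, cells grew in 96-well plates with the test compound present at a single concentration for 48 hours.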 Values without a mark were called inactive. Calls of active or inactive are those of the source. Rule for the calls: active = growth percent below 10; inactive = the rest.

Test system: SW-620 colon
Test: NCI-60 one-dose screen, 48 h (100 = growth as untreated, 0 = no growth, -100 = all killed)
Details: 10 µM unless noted

| SMILES | growth |
| --- | --- |
| CCOC(=O)C1=C(C)NC(SCc2nnc(-c3ccc(Cl)cc3)o2)=NC1c1ccc(Cl)cc1 (stereo unspecified) | 85.9% |
| O=Cc1ccc2nc(C(Cl)(Cl)Cl)ccc2c1 | 98.3% |
| CCCc1n(Cc2ccc3ccccc3c2)c2ccccc2[n+]1Cc1ccc2ccccc2c1 | -74.2% (active) |
| CC(CN1CCN(CCOCCO)CC1)CN1c2ccccc2Sc2ccc(Cl)cc21 (stereo unspecified) | 63.6% |
| Clc1ccc(Nc2ncnc3c2sc2ncccc23)c(Cl)c1 | 47.9% |
| COc1ccc(/C=C(/C(=O)N2CCN(c3ccccc3)CC2)c2cc(OC)c(OC)c(OC)c2)cc1O | 24.1% |
| C#CCNC(=S)N/N=C(\C)c1ccccn1 | 34.3% |
| CC(C)NC(=O)OCC#CCOC(=O)NC(C)C | 109% |
| Cc1cc(C)c2c(n1)sc1c(Nc3ccc(Cl)cc3Cl)ncnc12 | 44.6% |
| CCCCn1cnc(-c2cc(-c3ccccc3)cc(C(F)(F)F)c2)n1 | 96% |
| O=C1c2ccccc2C(=O)c2c1oc1ccc3ccccc3c21 | 91.6% |
| COC1=CC(c2ccc[nH]2)=N/C1=C\c1[nH]c(C)c(C(=O)CCCCCCCCC(=O)O[C@H]2CC[C@H]3C4CCc5cc(O)ccc5C4CC[C@]23C)c1C (stereo partly specified) | 6.58% (active) |
| CCSc1ccc([C@@H]2[C@@H](N)C(=O)N2c2cc(OC)c(OC)c(OC)c2)cc1 | 25.8% |
| COc1ccc2[nH]cc(C(c3ccc(Cl)cc3)N3CCCC3)c2c1 (stereo unspecified) | 112% |
| Oc1[nH]c2ccc(Cl)cc2c1/C=c1/ccc2c(c1)N=C(c1ccc(F)cc1)N=2 | 19.3% |
| COc1cc(-c2csc(NC(=O)Nc3cccc(C(F)(F)F)c3)n2)cc(OC)c1OC | 74.3% |
| O=C(Cc1ccc(Nc2ccnc(C(F)(F)F)c2)cc1)N/N=C/c1ccccc1O | 38.3% |
| COc1ccc2nc(C)cc(Nc3ccccc3O)c2c1 | 82% |
| C[C@]12CCc3nc(Nc4ccc(O)cc4)sc3C1=CC[C@@H]1[C@@H]2CC[C@]2(C)/C(=N/NC(N)=S)CC[C@@H]12 | -62% (active) |

| SMILES | growth |
| --- | --- |
| CN(C)CCOc1nc2c3cccnc3cc(-c3cccc(Cl)c3)c2c2ncccc12 | -44.3% (active) |
| Oc1[nH]c2ccccc2c1/C=c1/ccc2c(c1)N=C(c1ccc(C(F)(F)F)cc1)N=2 | 63.7% |
| COc1ccc(/C(=C\c2ccc3c(c2)OCO3)C(=O)Nc2nc3ccc(F)cc3s2)cc1OC | 104% |
| O=C(Nc1ccccc1Cl)Oc1ccc2ccccc2c1 | 103% |
| Nc1nc2c(c3ncccc13)C(c1ccccc1)Cc1ncccc1-2 (stereo unspecified) | 52.9% |
| COc1ccccc1NC(=O)OCC12COCN1COC2 | 101% |
| COc1cc2c(cc1C)NC(=O)/C2=C\c1c[nH]c2ccccc12 | 101% |
| C=C(C)[C@@H]1CC[C@]2(C)[C@H](CC=C3[C@@H]4C[C@](C)(C(=O)N5CCN(C)CC5)CC[C@]4(C)CC[C@]32C)[C@@]1(C)CCC#N | 57.1% |
| COc1ccc(NC(=O)/C=C/c2ccc(Cl)c(Cl)c2)cn1 | 104% |
| CC(C)c1[nH]ncc1-c1nc2ccc3[nH]ncc3c2c2c1CCCC2 | 15.9% |
| COc1ccc(NC(=O)c2ccc(C(F)(F)F)nc2Nc2ccc(Cl)cc2C)cc1Cl | 13.4% |
| NCCCOc1cc2ccccc2cc1C(=O)NCCCOc1cc2ccccc2cc1C(=O)Nc1ccc(Cl)cc1O | -73.9% (active) |
| C/C=C(\C)C(C(=O)NC1CCCCC1)N(C(=O)C1CCc2cc(F)ccc2O1)c1ccc([N+](=O)[O-])cc1 (stereo unspecified) | 94.9% |
| O=C(Cn1nncc1CN1C(=O)CSC1=O)Nc1ccc(F)cc1 | 98.8% |
| CCC(C)C1NC(=O)c2nc(oc2-c2ccccc2)-c2csc(n2)-c2csc(n2)-c2nc(oc2C)-c2coc(n2)CNC(=O)C(C(C)CC)NC1=O (stereo unspecified) | -82.6% (active) |
| C=CCn1c(C)nc2cc(Nc3nc(N4CCCC4)nc4nc[nH]c34)ccc21 | 40.8% |
| Clc1ccc(Nc2ncnc3c2sc2ncccc23)cc1 | 46.6% |
| Cc1ccc(NC(=O)c2nc(S(C)(=O)=O)oc2-c2ccc(F)cc2)cc1Nc1ccc2ncn(C)c(=O)c2c1 | -6.67% (active) |
| CCCCNCC(O)c1cc(-c2ccc(C(F)(F)F)cc2)nc(-c2ccc(C(F)(F)F)cc2)c1 (stereo unspecified) | -82.1% (active) |

Test system: MCF7 breast
Test: as above
Details: 10 µM unless noted

| SMILES | growth |
| --- | --- |
| CCOC(=O)C1=C(C)NC(SCc2nnc(-c3ccc(Cl)cc3)o2)=NC1c1ccc(Cl)cc1 (stereo unspecified) | 49% |
| O=Cc1ccc2nc(C(Cl)(Cl)Cl)ccc2c1 | 82.5% |
| CCCc1n(Cc2ccc3ccccc3c2)c2ccccc2[n+]1Cc1ccc2ccccc2c1 | -64.4% (active) |
| CC(CN1CCN(CCOCCO)CC1)CN1c2ccccc2Sc2ccc(Cl)cc21 (stereo unspecified) | 55.6% |
| Clc1ccc(Nc2ncnc3c2sc2ncccc23)c(Cl)c1 | 18.4% |
| COc1ccc(/C=C(/C(=O)N2CCN(c3ccccc3)CC2)c2cc(OC)c(OC)c(OC)c2)cc1O | 19% |
| C#CCNC(=S)N/N=C(\C)c1ccccn1 | 4.54% (active) |
| CC(C)NC(=O)OCC#CCOC(=O)NC(C)C | 94.4% |
| Cc1cc(C)c2c(n1)sc1c(Nc3ccc(Cl)cc3Cl)ncnc12 | 19.8% |
| CCCCn1cnc(-c2cc(-c3ccccc3)cc(C(F)(F)F)c2)n1 | 99.6% |
| O=C1c2ccccc2C(=O)c2c1oc1ccc3ccccc3c21 | 21.8% |
| COC1=CC(c2ccc[nH]2)=N/C1=C\c1[nH]c(C)c(C(=O)CCCCCCCCC(=O)O[C@H]2CC[C@H]3C4CCc5cc(O)ccc5C4CC[C@]23C)c1C (stereo partly specified) | 24.1% |
| CCSc1ccc([C@@H]2[C@@H](N)C(=O)N2c2cc(OC)c(OC)c(OC)c2)cc1 | 19.6% |
| COc1ccc2[nH]cc(C(c3ccc(Cl)cc3)N3CCCC3)c2c1 (stereo unspecified) | 89.3% |
| Oc1[nH]c2ccc(Cl)cc2c1/C=c1/ccc2c(c1)N=C(c1ccc(F)cc1)N=2 | 10.6% |
| COc1cc(-c2csc(NC(=O)Nc3cccc(C(F)(F)F)c3)n2)cc(OC)c1OC | 35.5% |
| O=C(Cc1ccc(Nc2ccnc(C(F)(F)F)c2)cc1)N/N=C/c1ccccc1O | 12.9% |
| COc1ccc2nc(C)cc(Nc3ccccc3O)c2c1 | 67.7% |
| C[C@]12CCc3nc(Nc4ccc(O)cc4)sc3C1=CC[C@@H]1[C@@H]2CC[C@]2(C)/C(=N/NC(N)=S)CC[C@@H]12 | -35% (active) |

| SMILES | growth |
| --- | --- |
| CN(C)CCOc1nc2c3cccnc3cc(-c3cccc(Cl)c3)c2c2ncccc12 | -50% (active) |
| Oc1[nH]c2ccccc2c1/C=c1/ccc2c(c1)N=C(c1ccc(C(F)(F)F)cc1)N=2 | 37% |
| COc1ccc(/C(=C\c2ccc3c(c2)OCO3)C(=O)Nc2nc3ccc(F)cc3s2)cc1OC | 94.9% |
| O=C(Nc1ccccc1Cl)Oc1ccc2ccccc2c1 | 84.4% |
| Nc1nc2c(c3ncccc13)C(c1ccccc1)Cc1ncccc1-2 (stereo unspecified) | 45.6% |
| COc1ccccc1NC(=O)OCC12COCN1COC2 | 92.4% |
| COc1cc2c(cc1C)NC(=O)/C2=C\c1c[nH]c2ccccc12 | 59.2% |
| C=C(C)[C@@H]1CC[C@]2(C)[C@H](CC=C3[C@@H]4C[C@](C)(C(=O)N5CCN(C)CC5)CC[C@]4(C)CC[C@]32C)[C@@]1(C)CCC#N | 34.1% |
| COc1ccc(NC(=O)/C=C/c2ccc(Cl)c(Cl)c2)cn1 | 71.7% |
| CC(C)c1[nH]ncc1-c1nc2ccc3[nH]ncc3c2c2c1CCCC2 | 20.4% |
| COc1ccc(NC(=O)c2ccc(C(F)(F)F)nc2Nc2ccc(Cl)cc2C)cc1Cl | 9.61% (active) |
| NCCCOc1cc2ccccc2cc1C(=O)NCCCOc1cc2ccccc2cc1C(=O)Nc1ccc(Cl)cc1O | -93.5% (active) |
| C/C=C(\C)C(C(=O)NC1CCCCC1)N(C(=O)C1CCc2cc(F)ccc2O1)c1ccc([N+](=O)[O-])cc1 (stereo unspecified) | 77% |
| O=C(Cn1nncc1CN1C(=O)CSC1=O)Nc1ccc(F)cc1 | 94.6% |
| CCC(C)C1NC(=O)c2nc(oc2-c2ccccc2)-c2csc(n2)-c2csc(n2)-c2nc(oc2C)-c2coc(n2)CNC(=O)C(C(C)CC)NC1=O (stereo unspecified) | -68.6% (active) |
| C=CCn1c(C)nc2cc(Nc3nc(N4CCCC4)nc4nc[nH]c34)ccc21 | 73.5% |
| Clc1ccc(Nc2ncnc3c2sc2ncccc23)cc1 | 19.5% |
| Cc1ccc(NC(=O)c2nc(S(C)(=O)=O)oc2-c2ccc(F)cc2)cc1Nc1ccc2ncn(C)c(=O)c2c1 | 52.5% |
| CCCCNCC(O)c1cc(-c2ccc(C(F)(F)F)cc2)nc(-c2ccc(C(F)(F)F)cc2)c1 (stereo unspecified) | -84.8% (active) |
